Data reported in PubChem BioAssay (Tox21).
Records with an inconclusive call do not appear. Calls of active or inactive are those of the source. Unless noted, calls come from the whole dose curve.

Columns and labels:
[1] = Nuclear factor erythroid 2-related factor 2/antioxidant responsive element (Nrf2/ARE) small molecule agonists: qHTS cell viability counter screen in human keratinocytes (AID 1919968; active = well fitted curve in the direction sought with a large enough effect in the repeat runs; an effect the other way counts as inactive or inconclusive; note: nearly all actives have a fitted effect of over 55% in size)
In short: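 KeratinoSens cells (HaCaT keratinocytes stably carrying an ARE-luciferase reporter) were seeded at 1,500 cells/well and rested 5 h at 37 C/5% CO2. They were then exposed to compounds in DMSO for 23 h. Viability was read by CellTiter-Fluor fluorescence after 1 h.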

[2] = Nuclear factor erythroid 2-related factor 2/antioxidant responsive element (Nrf2/ARE) small molecule agonists: luciferase reporter gene qHTS assay in human keratinocytes (AID 1919969); note: nearly all actives have a fitted effect of over 35% in size; note: potency is the fitted concentration of half-maximal effect
[3] = biological target: KiSS-1 receptor (Homo sapiens) (UniProt Q969F8); assay: Human kisspeptin (KISS1R) small molecule agonists, calcium flux assay in KISS1R-HEK293 cells (AID 1920064; active = well fitted curve in the direction sought with a large enough effect in the repeat runs; an effect the other way counts as inactive or inconclusive)
In short: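 HEK293 cells stably expressing human KISS1R were plated 18 h at 37 °C, loaded with calcium dye for 1 h at 37 °C, then given compound by pin tool. Fluorescence (Ex/Em 480/540) was read kinetically for 3 min.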

[4] = G protein-coupled receptor (GPCR) small molecule agonists, calcium flux assay: HEK293 wild type cell line counter screen (AID 1920065)
In short: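 Cells were plated and cultured 18 h at 37 C/5% CO2, then loaded with calcium dye for 1 h at 37 C. Compounds in DMSO were pin-transferred in agonist mode, and fluorescence (Ex/Em 480/540) was read kinetically for 3 min at 1 s intervals.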

[5] = p53 small molecule agonists, cell-based qHTS assay with human liver microsomes (AID 1963577)
In short: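 Fluorescence of the beta-lactamase reporter in p53RE-bla cells, detected with LiveBLAzer substrate (2 h, room temperature, dark), served as the read-out after 16 h compound exposure at 37 C with human liver microsomes and NADPH, each 0.5 mg/mL final.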

[6] = p53 small molecule agonists, cell-based qHTS assay with rat liver microsomes (AID 1963578)
In short: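 Cells carrying a p53 response element–beta-lactamase reporter were plated and rested 5 h, then dosed with compound in DMSO plus rat liver microsomes and NADPH, each at 0.5 mg/mL final. After 16 h at 37 C, LiveBLAzer substrate was added for 2 h.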

[7] = p53 small molecule agonists, cell-based qHTS assay with human liver microsomes: qHTS cell viability counter screen (AID 1963579); note: nearly all actives have a fitted effect of over 45% in size
In short: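 Cytotoxicity counter screen: p53RE-bla, 4,000 cells/well; 5 h settle, 37 C/5% CO2; cpd + HLM 0.5 mg/mL + NADPH 0.5 mg/mL (final); 16 h, 37 C; CellTiter-Glo, 30 min RT, luminescence.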

[8] = p53 small molecule agonists, cell-based qHTS assay with rat liver microsomes: qHTS cell viability counter screen (AID 1963580); note: nearly all actives have a fitted effect of over 45% in size
In short: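 Viability is assessed in parallel with the p53 reporter read: HCT-116 p53RE-bla cells receive compounds plus rat microsomes and NADPH (0.5 mg/mL final apiece), incubate 16 h at 37 C, and then CellTiter-Glo luminescence is recorded.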

[9] = p53 small molecule agonists, cell-based qHTS assay (AID 1963582; active = well fitted activation curve with a large enough effect in the signal ratio in the repeat runs, not every such curve was filed as active; the % refers to the signal ratio)
In short: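 p53RE-bla beta-lactamase reporter cells rested 5 h at 37 C/5% CO2, then received compounds in DMSO by pin transfer and were incubated 16 h at 37 C. LiveBLAzer B/G FRET substrate was loaded for 2 h at room temperature before fluorescence reading.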

[10] = biological target: 5-hydroxytryptamine receptor 2A (Homo sapiens) (UniProt P28223); assay: 5-hydroxytryptamine receptor 2A (HTR2A) small molecule antagonists, cell-based qHTS assay (AID 1963586); note: nearly all actives have a fitted effect of over 45% in size
In short: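 Antagonist-mode intracellular calcium assay: DOI (4 nM) added after 5 min compound pre-incubation at room temperature to dye-loaded HTR2A-CHO cells. Fluorescence followed for 3 min, sampled every second.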

[11] = biological target: 5-hydroxytryptamine receptor 2A (Homo sapiens) (UniProt P28223); assay: 5-hydroxytryptamine receptor 2A (HTR2A) small molecule agonists, cell-based qHTS assay (AID 1963587); note: nearly all actives have a fitted effect of over 30% in size
In short: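 CHO cells stably expressing human HTR2A, plated 18 h, loaded with calcium dye 1 h at 37 C. Agonist mode: compounds added and intracellular calcium fluorescence recorded kinetically for 2 min at 1 sec intervals.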

[12] = biological target: Muscarinic acetylcholine receptor M1 (Homo sapiens) (UniProt P11229); assay: Cholinergic receptor muscarinic 1 (CHRM1) small molecule antagonists, cell-based qHTS assay (AID 1963588); note: nearly all actives have a fitted effect of over 40% in size
In short: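 CHRM1-CHO calcium-flux assay, antagonist mode. Cells were seeded 18 h, dye-loaded 1 h at 37 C and given compound for 5 min at RT, then acetylcholine was added at 50nM. FDSS fluorescence was read 3 min; 15 concentrations, three runs.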

[13] = biological target: Muscarinic acetylcholine receptor M1 (Homo sapiens) (UniProt P11229); assay: Cholinergic receptor muscarinic 1 (CHRM1) small molecule agonists, cell-based qHTS assay (AID 1963589); note: nearly all actives have a fitted effect of over 35% in size
In short: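 CHO cells stably expressing human CHRM1, seeded 18 h at 37 C/5% CO2, dye-loaded 1 h at 37 C, then given compound in agonist mode; intracellular calcium fluorescence read kinetically at 1 s intervals. Fifteen concentrations, three independent runs.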

[14] = cAMP Responsive Elements (CRE) small molecule agonists, cell-based qHTS assay (AID 1963590)
In short: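 CRE-bla HEK 293T cells in DMEM with 10% dialyzed FBS, NEAA, pyruvate and 25 mM HEPES were plated 18 h at 37 C/5% CO2, then exposed to compounds in DMSO for 3 h before LiveBLAzer B/G FRET substrate addition.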

[15] = cAMP Responsive Elements (CRE) small molecule antagonists, cell-based qHTS assay (AID 1963591; active = well fitted inhibition curve with a large enough effect in the signal ratio in the repeat runs, not every such curve was filed as active; the % refers to the signal ratio)
In short: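 CRE-bla HEK293T cells were plated 18 h at 37 °C/5% CO2, pinned with compound in DMSO, then stimulated with NKH477 at 0.25 uM final for 3 h. LiveBLAzer B/G FRET substrate was added and plates incubated 2 h at room temperature.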

[16] = biological target: Beta-2 adrenergic receptor (Homo sapiens) (UniProt P07550); assay: Adrenergic beta2 receptor (ADRB2) small molecule antagonists, cell-based qHTS assay (AID 1963592); note: series mostly up to about 92 µM; nearly all actives have a fitted effect of over 50% in size
In short: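 Cells (CHO, stable ADRB2 overexpression) incubated 18-20hr at 37C; compounds added from DMSO; agonist mix (1nM isoproterenol, 100uM IBMX, 25uM Ro-20-1724) added; 0.5hr RT; d2-cAMP and anti-cAMP-cryptate added; 1hr RT; 665/615 nm read.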

[17] = biological target: D(2) dopamine receptor (Homo sapiens) (UniProt P14416); assay: Dopamine D2 receptor (DRD2) small molecule agonists, cell-based qHTS assay (AID 1963594); note: nearly all actives have a fitted effect of over 35% in size
In short: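 HEK293 cells stably expressing human DRD2, pre-treated with PDE inhibitor Ro20-1724 (0.1 mM final) and compound 10 min at room temperature, then stimulated with NKH477 (200nM […]) for 30 min. cAMP read by HTRF (665/620 nm).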

[18] = biological target: D(2) dopamine receptor (Homo sapiens) (UniProt P14416); assay: Dopamine D2 receptor (DRD2) small molecule antagonists, cell-based qHTS assay (AID 1963595; active = well fitted inhibition curve with a large enough effect in the signal ratio in the repeat runs, with a control signal flat; the % refers to the signal ratio; note: potency is the fitted concentration of half-maximal effect)
In short: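 HEK293 cells stably expressing DRD2 were preincubated with 0.1 mM Ro20-1724, then with compound for 10 min at room temperature. Cells were stimulated with 200 nM NKH477 plus 12 nM quinpirole for 30 min, and cAMP was read by HTRF.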

[19] = p53 small molecule agonists, cell-based qHTS assay: qHTS cell viability counter screen (AID 1963581); note: nearly all actives have a fitted effect of over 45% in size
In short: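 p53RE-bla HCT-116 cells were exposed to compounds for 16 h at 37 C; after the beta-lactamase FRET read in the same wells, CellTiter-Glo was added and luminescence (intracellular ATP) read after 30 min at room temperature.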
% is set by controls: 0 for no effect and ±100 for the full control effect.

Sequence of KiSS-1 receptor (Homo sapiens) (Q969F8 whole entry, looked up): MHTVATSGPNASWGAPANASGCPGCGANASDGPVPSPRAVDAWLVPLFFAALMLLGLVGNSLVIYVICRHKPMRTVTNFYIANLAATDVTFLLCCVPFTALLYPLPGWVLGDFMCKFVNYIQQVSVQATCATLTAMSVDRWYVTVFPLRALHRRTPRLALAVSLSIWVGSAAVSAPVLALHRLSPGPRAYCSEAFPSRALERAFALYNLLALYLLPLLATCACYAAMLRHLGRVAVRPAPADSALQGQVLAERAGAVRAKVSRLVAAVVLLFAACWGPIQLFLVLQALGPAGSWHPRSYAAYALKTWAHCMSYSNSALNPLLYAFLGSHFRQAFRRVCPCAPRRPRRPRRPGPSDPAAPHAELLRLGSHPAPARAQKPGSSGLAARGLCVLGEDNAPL
Sequence of 5-hydroxytryptamine receptor 2A (Homo sapiens) (P28223 whole entry, looked up): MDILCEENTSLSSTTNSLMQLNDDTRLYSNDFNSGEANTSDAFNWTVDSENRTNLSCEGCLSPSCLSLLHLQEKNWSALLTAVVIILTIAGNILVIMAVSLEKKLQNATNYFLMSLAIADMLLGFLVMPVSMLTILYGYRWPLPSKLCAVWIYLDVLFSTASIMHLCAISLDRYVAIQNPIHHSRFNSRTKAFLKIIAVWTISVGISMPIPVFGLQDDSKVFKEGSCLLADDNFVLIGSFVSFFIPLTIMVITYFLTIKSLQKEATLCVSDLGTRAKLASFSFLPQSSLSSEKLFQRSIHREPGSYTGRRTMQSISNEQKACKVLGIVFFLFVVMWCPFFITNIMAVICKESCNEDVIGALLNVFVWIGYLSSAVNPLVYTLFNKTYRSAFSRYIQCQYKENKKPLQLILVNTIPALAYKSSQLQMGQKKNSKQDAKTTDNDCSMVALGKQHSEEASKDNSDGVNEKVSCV
Sequence of D(2) dopamine receptor (Homo sapiens) (P14416 whole entry, looked up): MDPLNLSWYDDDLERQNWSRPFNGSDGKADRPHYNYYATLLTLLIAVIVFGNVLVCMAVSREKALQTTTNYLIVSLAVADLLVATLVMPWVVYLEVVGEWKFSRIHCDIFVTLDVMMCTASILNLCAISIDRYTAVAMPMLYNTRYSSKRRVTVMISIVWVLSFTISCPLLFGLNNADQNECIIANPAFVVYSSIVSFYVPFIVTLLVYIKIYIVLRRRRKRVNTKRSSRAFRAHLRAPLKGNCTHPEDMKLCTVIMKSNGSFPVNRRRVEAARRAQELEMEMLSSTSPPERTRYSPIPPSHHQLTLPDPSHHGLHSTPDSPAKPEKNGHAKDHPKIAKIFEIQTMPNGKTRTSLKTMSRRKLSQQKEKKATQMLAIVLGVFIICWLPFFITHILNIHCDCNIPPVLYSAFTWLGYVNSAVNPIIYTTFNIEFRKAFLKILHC
Sequence of Beta-2 adrenergic receptor (Homo sapiens) (P07550 whole entry, looked up): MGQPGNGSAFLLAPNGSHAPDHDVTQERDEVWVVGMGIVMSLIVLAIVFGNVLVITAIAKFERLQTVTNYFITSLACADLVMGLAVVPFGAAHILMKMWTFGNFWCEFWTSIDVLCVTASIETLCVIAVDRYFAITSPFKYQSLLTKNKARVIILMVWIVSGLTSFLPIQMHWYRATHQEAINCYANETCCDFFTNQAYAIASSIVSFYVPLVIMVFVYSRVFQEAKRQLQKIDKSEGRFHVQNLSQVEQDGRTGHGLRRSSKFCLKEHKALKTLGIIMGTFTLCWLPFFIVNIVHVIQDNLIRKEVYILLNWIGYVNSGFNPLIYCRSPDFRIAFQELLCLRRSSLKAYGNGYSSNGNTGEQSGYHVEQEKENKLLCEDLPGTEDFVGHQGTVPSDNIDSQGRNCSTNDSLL
Sequence of Muscarinic acetylcholine receptor M1 (Homo sapiens) (P11229 whole entry, looked up): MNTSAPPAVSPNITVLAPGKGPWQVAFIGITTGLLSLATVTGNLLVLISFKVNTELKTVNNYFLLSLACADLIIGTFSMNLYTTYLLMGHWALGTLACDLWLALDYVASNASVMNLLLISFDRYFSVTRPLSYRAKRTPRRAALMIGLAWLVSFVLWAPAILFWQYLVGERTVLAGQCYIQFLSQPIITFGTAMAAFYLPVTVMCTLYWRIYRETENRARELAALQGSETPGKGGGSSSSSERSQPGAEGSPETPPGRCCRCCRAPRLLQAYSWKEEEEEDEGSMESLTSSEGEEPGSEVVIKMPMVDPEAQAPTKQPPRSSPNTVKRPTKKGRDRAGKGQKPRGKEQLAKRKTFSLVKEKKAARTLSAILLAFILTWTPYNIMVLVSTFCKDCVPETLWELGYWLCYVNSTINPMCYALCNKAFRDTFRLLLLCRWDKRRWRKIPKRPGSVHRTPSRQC

COCCOCC(OC)OC
inactive: Potency [1] | Potency [2] | outcome [3] | outcome [4] | Potency [5] | Potency [6] | Potency [7] | Potency [8] | Potency [9] | Potency [10] | Potency [11] | Potency [12] | Potency [13] | Potency [14] | Potency [15] | Potency [16] | Potency [17] | Potency [18]

CC[C@@H](N)CO
inactive: Potency [1] | Potency [2] | outcome [3] | outcome [4] | Potency [5] | Potency [6] | Potency [7] | Potency [8] | Potency [19] | Potency [9] | Potency [11] | Potency [12] | Potency [13] | Potency [14] | Potency [15] | Potency [16] | Potency [17] | Potency [18]

CCC(C(=O)OCCN1CCOC(c2ccccc2)C1C)c1ccccc1 (centres undefined)
inactive: Potency [1] | Potency [2] | outcome [3] | outcome [4] | Potency [5] | Potency [6] | Potency [7] | Potency [8] | Potency [19] | Potency [11] | Potency [13] | Potency [14] | Potency [15] | Potency [16] | Potency [17] | Potency [18]

O=C(O)Cc1c(Cl)ccc(Cl)c1Cl
inactive: Potency [1] | Potency [2] | outcome [3] | outcome [4] | Potency [5] | Potency [6] | Potency [7] | Potency [8] | Potency [19] | Potency [9] | Potency [10] | Potency [11] | Potency [12] | Potency [13] | Potency [16] | Potency [17] | Potency [18]

O=S(=O)(O)c1ccc(Cl)cc1
inactive: Potency [1] | Potency [2] | outcome [3] | outcome [4] | Potency [5] | Potency [6] | Potency [7] | Potency [8] | Potency [19] | Potency [9] | Potency [10] | Potency [11] | Potency [12] | Potency [14] | Potency [15] | Potency [16] | Potency [17] | Potency [18]

O=C(O)c1cn(C2CC2)c2cc(Cl)c(F)cc2c1=O
active: Potency [2] 13.3 µM
inactive: Potency [1] | outcome [3] | outcome [4] | Potency [5] | Potency [6] | Potency [7] | Potency [8] | Potency [19] | Potency [10] | Potency [11] | Potency [12] | Potency [13] | Potency [16] | Potency [17] | Potency [18]

C1CC(COCC2CO2)CCC1COCC1CO1 (centres undefined)
inactive: Potency [1] | outcome [3] | outcome [4] | Potency [5] | Potency [6] | Potency [7] | Potency [8] | Potency [19] | Potency [10] | Potency [11] | Potency [12] | Potency [13] | Potency [16] | Potency [17] | Potency [18]
active: Potency [2] 61.1 µM

CN(C)CCC=C1c2ccccc2C=Cc2ccccc21
inactive: Potency [1] | Potency [2] | outcome [3] | outcome [4] | Potency [5] | Potency [6] | Potency [7] | Potency [8] | Potency [19] | Potency [11] | Potency [12] | Potency [14] | Potency [15] | Potency [17]
active: Potency [18] 33.5 µM

O=S(O)O
inactive: activity change, negative = cytotoxicity [1] -0.591% [at 19 µM] | activity, positive = activation [2] -3.64% [at 19 µM] | activation [3] -3.75% [at 15.8 µM] | activation [4] -0.558% [at 11.8 µM] | activation [5] 4.55% [at 13.5 µM] | activation [6] -0.532% [at 13.6 µM] | activity change, negative = cytotoxicity [7] -0.784% [at 13.5 µM] | activity change, negative = cytotoxicity [8] 11.9% [at 13.5 µM] | activity change, negative = cytotoxicity [19] 16.3% [at 13.5 µM] | activation [9] 0.538% [at 13.5 µM] | activity, negative = inhibition [10] -15% [at 12.7 µM] | activation [11] 4.7% [at 15.9 µM] | activation [13] 0.709% [at 15.8 µM] | activation [14] 1.33% [at 19 µM] | activity change, negative = inhibition [15] 0.0539% [at 18.9 µM] | activation [17] 2.66% [at 19 µM] | activity change, negative = inhibition [18] -0.433% [at 18.9 µM]

CCOc1nc2cccc(C(=O)O)c2n1Cc1ccc(-c2ccccc2-c2nn[nH]n2)cc1
inactive: Potency [1] | Potency [2] | outcome [3] | outcome [4] | Potency [5] | Potency [6] | Potency [7] | Potency [8] | Potency [19] | Potency [9] | Potency [14] | Potency [15] | Potency [17] | Potency [18]

[Cl][Pt-2]([Cl])([Cl])[Cl]
inactive: Potency [1] | Potency [2] | outcome [3] | outcome [4] | Potency [5] | Potency [6] | Potency [7] | Potency [8] | Potency [19] | Potency [10] | Potency [11] | Potency [12] | Potency [15] | Potency [16]

NCCCCCC(=O)O
inactive: Potency [1] | Potency [2] | outcome [3] | outcome [4] | Potency [5] | Potency [6] | Potency [7] | Potency [8] | Potency [19] | Potency [9] | Potency [14] | Potency [15] | Potency [16] | Potency [17] | Potency [18]

Brc1ccc(-c2ccccc2)cc1
inactive: Potency [1] | Potency [2] | outcome [3] | outcome [4] | Potency [5] | Potency [6] | Potency [7] | Potency [8] | Potency [19] | Potency [9] | Potency [11] | Potency [12] | Potency [13] | Potency [14] | Potency [15] | Potency [16] | Potency [17] | Potency [18]

CCCCNc1ccc(NCCCC)c2c1C(=O)c1ccccc1C2=O
inactive: activity change, negative = cytotoxicity [1] -4.75% [at 19 µM] | activity, positive = activation [2] 14.7% [at 19 µM] | activation [3] -3.45% [at 15.8 µM] | activation [4] 0.174% [at 11.8 µM] | activation [5] 5.72% [at 13.5 µM] | activation [6] 1.5% [at 13.6 µM] | activity change, negative = cytotoxicity [7] -5.72% [at 13.5 µM] | activity change, negative = cytotoxicity [19] -1.83% [at 13.5 µM] | activation [9] 7.46% [at 13.5 µM] | activity, negative = inhibition [10] -10.8% [at 12.7 µM] | activation [11] -0.354% [at 15.9 µM] | activity, negative = inhibition [12] 4.22% [at 12.6 µM] | activation [13] -0.373% [at 15.8 µM] | activity change, negative = inhibition [15] -1.01% [at 18.9 µM] | activity change, negative = inhibition [16] 1.56% [at 19 µM] | activation [17] 6.31% [at 19 µM] | activity change, negative = inhibition [18] -5.82% [at 18.9 µM]
